Reference: PubChem BioAssay (NCI)
This is part of a sample that, as a whole, favours compounds with a hit. Of some 83,000 tested, about 20% had one in any assay.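 Testing used 96-well plates and a 48-hour single-concentration exposure. Example: -40 means 40% of the starting cells died.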 A number with no mark means an inactive call. The source made the active and inactive calls. Rule for the calls: active = growth percent below 10; inactive = the rest.

Key:
Experiment in all cases: NCI-60 one-dose screen, 48 h (100 = growth as untreated, 0 = no growth, -100 = all killed)
Settings in all cases: 10 µM unless noted
T-47D breast = test system: T-47D breast
BT-549 breast = test system: BT-549 breast
MDA-MB-435 melanoma = test system: MDA-MB-435 melanoma
SW-620 colon = test system: SW-620 colon
MCF7 breast = test system: MCF7 breast
HCT-116 colon = test system: HCT-116 colon
HCC-2998 colon = test system: HCC-2998 colon
KM12 colon = test system: KM12 colon

| SMILES | growth (T-47D breast) | growth (BT-549 breast) | growth (MDA-MB-435 melanoma) | growth (SW-620 colon) | growth (MCF7 breast) | growth (HCT-116 colon) | growth (HCC-2998 colon) | growth (KM12 colon) |
| --- | --- | --- | --- | --- | --- | --- | --- | --- |
| COc1cccc(-c2cc(-c3cccc(Cl)c3)c(C#N)c(=O)[nH]2)c1 | 80.1% | 53.5% | 4.96% (active) | 49.3% | 55.5% | 73.9% | 98.7% | 57.5% |
| COc1ccc(C(=O)N2c3ccccc3Sc3ccccc32)c(C(F)(F)F)c1 | 52.3% | 10.7% | -25% (active) | 24.7% | 17% | 6.57% (active) | 26% | 18% |
| CN1CCN(CCOc2ccc(-c3cnc4c(-c5cccc(F)c5F)cnn4c3)cc2)CC1 | 85.4% | 50.4% | -66.1% (active) | -68.9% (active) | -23.8% (active) | -65% (active) | 101% | -68.9% (active) |
| CCN(CC)CCN1C(=O)c2c(c(C)c3c(oc4ccc(OC)cc43)c2C)C1=O | 110% | 116% | 104% | 92.2% | 94.8% | 83.7% | 100% | 99.5% |
| CCN(CC)c1ccc(CNc2cc(C)nc3ccccc23)cc1 | 39% | 71.6% | 65.7% | 76.9% | 39.2% | 52.1% | 42.1% | 71.9% |
| COc1ccc(Nc2ncccc2/C=C/C(=O)c2cc(OC)c(OC)c(OC)c2)cc1 | -4.22% (active) | -35% (active) | -35.8% (active) | -68.3% (active) | -61.3% (active) | -50.2% (active) | -75.9% (active) | -87.5% (active) |
| COc1cc2nc3sc(C(=O)Nc4ccc(C(=O)OC(C)C)cc4)c(C(=O)Nc4ccc(Cl)cc4C)n3c(=O)c2cc1OC | 46.5% | 96.7% | 76.5% | 38.7% | 52.2% | 76.3% | 20.5% | 52.3% |
| Nc1c(C(=O)Nc2cccc(Cl)c2)sc2nc3c(cc12)CCCC3 | 80.8% | 93.1% | 34.4% | 92.3% | 71.6% | 91.6% | 91.4% | 77.6% |
| COc1cc(/C=C/C(=O)/C=C(O)/C=C/c2ccc(OC(=O)C34CC5CC(CC(C5)C3)C4)c(OC)c2)ccc1OC(=O)C12CC3CC(CC(C3)C1)C2 | 97.9% | 104% | 106% | 98.4% | 98.5% | 89.9% | 106% | 113% |
| CN(C)CCCC1(c2ccc(F)cc2)OCc2cc(-c3cc4ccccc4s3)ccc21 (stereo not given) | -2.98% (active) | 80.1% | -84.4% (active) | -70% (active) | -53.5% (active) | -80.6% (active) | -78.4% (active) | -72.1% (active) |
| O=C(NNC(=O)c1nc2cc(F)ccc2n2cccc12)c1cnccn1 | 38.5% | 66% | 36.2% | 26.4% | 34.8% | 32.4% | 50.7% | 28% |
| COc1cccc(/C=C/C(=O)c2cccc(Nc3nc(Nc4ccccc4)nc(Nc4ccccc4)n3)c2)c1 | 53.5% | 99% | 91.4% | 40.5% | 21.9% | 12.8% | 21.6% | 62.8% |
| CNC(C)[C@H]1CCC2C3CC=C4C(=O)[C@@H](NC(=O)C=C(C)C)CC[C@]4(C)C3CC[C@@]21C (stereo not given in full) | -21% (active) | 35.9% | -40.6% (active) | -52% (active) | -41.8% (active) | -30% (active) | -6.4% (active) | 10.1% |
| C#Cc1cccc(Nc2nc(C)nc3cc(NC(=O)CCl)ccc23)c1 | -55.3% (active) | -71.2% (active) | -51.1% (active) | -63.6% (active) | -68% (active) | -65.2% (active) | -88.1% (active) | -73.7% (active) |
| CC(C)(C)n1cc(-c2ccnc(NCCCNS(=O)(=O)c3cccc4ccccc34)c2)c(-c2cccc(F)c2)n1 | 34% | 65.4% | 90.4% | 92.4% | 52.9% | 53.5% | 82.8% | 76.6% |
| C=C1C(=O)O[C@H]2[C@H]1CC/C(COC(=O)/C=C/C(=O)OC/C1=C/CC[C@@]3(C)O[C@H]3[C@H]3OC(=O)C(=C)[C@@H]3CC1)=C\CC[C@@]1(C)O[C@@H]21 | 32.9% | 93.9% | 80.4% | 6.25% (active) | 22.2% | 2.7% (active) | 106% | 90% |
| Cc1cccc(Oc2ccc(Nc3ncnc4ccc(NC(=O)CN5CCN(C)CC5)cc34)cc2Cl)c1 | 7.58% (active) | 70.3% | -67.8% (active) | 3.68% (active) | 7.21% (active) | 12.3% | 19.3% | 30.7% |
| Cc1ccc2nc(-c3ccc(C(=O)NNC(=S)Nc4ccccc4)cc3)[nH]c2c1 | 86.3% | 90.6% | 97.8% | 108% | 79.5% | 84.6% | 103% | 94.8% |
| C/C=C(\C)C(=O)N[C@H]1C(O)C[C@]2(C)C3CC[C@@]4(C)C(CC[C@@H]4C(C)N(C)C)C3CCC2C1O (stereo not given in full) | 37.6% | 88.9% | -22.2% (active) | 12.9% | 28.6% | 3.85% (active) | 59.7% | 28.7% |
| COc1ccc(C(=O)/C=C/c2ccc(Cl)cc2)cc1S(=O)(=O)Nc1c(N)nc(SC)[nH]c1=O | 62.5% | 60.5% | 80% | 7.52% (active) | 18.8% | 11.4% | 90.8% | 12.8% |
| COc1ccc(C(=O)/C=C/c2ccc(N3CCCCC3)cc2)cc1OC | 76.6% | 87.4% | 103% | 102% | 90.4% | 82.7% | 107% | 98.9% |
| C/C(=N\O)[C@@H]1CC[C@]2(CO)CC[C@]3(C)[C@H](CC[C@@H]4[C@@]5(C)CCCNC(C)(C)[C@@H]5CC[C@]43C)[C@@H]12 | 72.5% | 90.5% | 79.5% | 88.5% | 50.9% | 76.5% | 103% | 83.6% |
| COc1ccc(/C=C/C(=O)c2cc3c(N)c(C(=O)Nc4cccc(Cl)c4C)sc3nc2C)cc1 | 38.9% | -19% (active) | -28.2% (active) | 13.2% | 7.78% (active) | 5.3% (active) | 1.15% (active) | 7.8% (active) |
| Cc1ccc2c(-n3nc(C#N)c(C#N)c3N)cc(=O)[nH]c2c1 | 77% | 86.9% | 107% | 99.3% | 85.1% | 76% | 139% | 94.8% |
| CCOC(=O)c1c(C)nc2ccccc2c1/C=C/c1cccs1 | 17.4% | 77.4% | 88.7% | 91.9% | 39.5% | 61.3% | 79.4% | 77.8% |
| N#C/C(=C\C=C\c1ccc(-c2cc(Cl)ccc2Cl)o1)c1nc2ccccc2s1 | 84.8% | 104% | 102% | 98.1% | 83.3% | 96.6% | 102% | 106% |
| CN1CCN(C(=O)C(C)(C)c2ccc(C(=O)Nc3cn4cc(-c5ccncc5)ccc4n3)cc2)CC1 | 3.75% (active) | 7.86% (active) | 14.2% | 11.1% | -0.0814% (active) | 5.31% (active) | 13.9% | 7.82% (active) |
| CCCCC#Cc1c(I)n(C)c(=O)[nH]c1=O | -2.85% (active) | -57.1% (active) | -36.8% (active) | -93.2% (active) | 52.3% | -41.1% (active) | -25.6% (active) | 108% |
| COc1ccc(CNc2c3ccccc3nc3ccccc23)c(OC)c1 | 52.9% | 66.7% | 38.7% | 20.7% | 14.5% | 12.8% | 35.6% | 54.3% |
| CC1=C(CCC(C)NCc2ccc(OCCCN3CCCCC3)cc2)C(C)(C)CCC1 (stereo not given) | -64.8% (active) | -63.9% (active) | -93.8% (active) | -80.3% (active) | -58.4% (active) | -85.3% (active) | -84.3% (active) | -80% (active) |
